# High-throughput results deposited in PubChem BioAssay by The Scripps Research Institute Molecular Screening Center.
# An excerpt weighted towards active compounds, which were near 4.1% of everything screened.
# hcDAF-12 act = H. contortus DAF-12 activation, primary screen; HEK293 hcDAF-12 lit1-tk-luc reporter, luminescence; 0% DMSO, 100% Δ7-dafachronic acid; activation, % at 6.8 µM; 370,000 tested, 1.4% active; AID 652067;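 active = activation above the mean of all tested compounds plus 3 SD, cut at about 5.5% in these data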
# ssDAF-12 act = activates DAF-12 receptor from parasite S. stercoralis | HEK293 ssDAF-12/GRIP1 lit1-tk-luc reporter, luminescence; % of 3 µM dafachronic acid response | activation, % at 6.8 µM | 370,000 tested, 1% active;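 active = activation above the mean over all tested compounds plus 3 SD, cut at about 0.9% in these data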
# hgDAF12 agonist = activates the H. glycines DAF-12 receptor ligand-binding domain | HEK293 GAL4-hgDAF12 UAS-luciferase reporter, agonist luminescence; normalized to butyrate control | activation, % at 6.8 µM | 370,000 tested, 1.8% active;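 active = activation above a cutoff set at the mean of all screened compounds plus 3 SD, cut at about 10% in these data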
# DAX1 inh-1 = inhibitors of human orphan nuclear receptor DAX1 (NR0B1); P51843; HEK293 Gal4-DAX1 luciferase reporter, luminescence; inhibition, % at 6.75 µM; 340,000 tested, 0.99% active;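 active = inhibition above the mean over all tested compounds plus 3 SD, cut at about 4.2% in these data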;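 note: inhibition shows as a rise in luminescence from relieved DAX1 repression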
# DAX1 inh-2 = DAX1 (NR0B1) inhibition, primary screen; AID 652010; HEK293T StAR-luciferase reporter, SF-1/DAX-1 repression relief; inhibition, % at 6.8 µM; 370,000 tested, 1.1% active;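 active = inhibition above the mean over all tested compounds plus 3 SD, cut at about 3.6% in these data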;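 note: higher inhibition means more luminescence from relief of DAX-1 repression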
# hgDAF12 conf = confirmation of H. glycines DAF-12 agonists. AID 743050. 3,300 tested, 80% active. activation, % at 6.8 µM. shares compounds with hgDAF12 agonist. HEK293 GAL4-hgDAF12 luciferase reporter, agonist mode; percent of butyrate response;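 active = mean activation over triplicate wells above the hit cutoff derived from the earlier primary screen, cut at about 11% in these data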
# LXR ag 2 = activates human LXR-beta, counter-screen for DAF-12 agonists; shares compounds with hgDAF12 agonist; AID 743051; HEK293 Gal4-LXR luciferase reporter, 24 h; 3,300 tested, under 10 active; activation, % at 6.8 µM;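 active = mean activation of the triplicate above a set limit carried over from the primary screen, none filed active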
# Target sequence (P55055 whole entry, looked up, the tested form may be a part): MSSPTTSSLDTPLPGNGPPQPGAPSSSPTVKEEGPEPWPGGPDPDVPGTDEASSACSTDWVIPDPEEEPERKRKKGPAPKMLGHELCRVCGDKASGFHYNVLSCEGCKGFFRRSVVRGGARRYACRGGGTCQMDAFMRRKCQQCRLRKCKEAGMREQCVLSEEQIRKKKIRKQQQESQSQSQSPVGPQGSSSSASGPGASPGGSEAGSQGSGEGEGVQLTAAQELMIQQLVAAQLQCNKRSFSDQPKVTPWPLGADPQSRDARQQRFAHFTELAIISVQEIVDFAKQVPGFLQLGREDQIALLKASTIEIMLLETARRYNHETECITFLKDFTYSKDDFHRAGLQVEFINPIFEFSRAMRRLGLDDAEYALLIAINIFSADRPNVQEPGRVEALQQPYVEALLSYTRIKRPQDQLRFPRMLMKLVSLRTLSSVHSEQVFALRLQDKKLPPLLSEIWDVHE
# Numbers stand for hits; - = inactive; . = no result given.
SMILES,hcDAF-12 act,ssDAF-12 act,hgDAF12 agonist,DAX1 inh-1,DAX1 inh-2,hgDAF12 conf,LXR ag 2
O=C(NCCc1ccccc1)c1n[nH]c2ccccc12,5.7,-,15,-,-,13,-
CC(C)=CC(=O)Nc1ccc(Cl)cc1,-,1.7,18.9,-,-,12.0,-
CCOC(=O)c1c(C)[nH]c(C(=O)CSc2ccccc2)c1C,5.6,-,18,-,-,14,-
CC(C)(C)NC(=O)CSc1nnc(-c2ccncc2)n1Cc1ccccc1,-,-,14,-,-,-,-
CCC(C)NC(=O)CN1C(=O)C2CCCCN2C(=O)c2ccccc21 (stereo unspecified),-,-,-,.,-,.,.
N#Cc1cccc(NC(=O)CSc2nnc(-c3n[nH]c4ccccc34)o2)c1,-,-,15,-,-,-,-
COC(=O)[C@]12C[C@H](CC(=O)NCc3ccccc3)C(=O)N(CCC3=CCCCC3)C1=C[C@H](C1CCCC1)O[C@@H]2C,-,-,-,.,-,.,.
Cc1ccc(C(=O)Nc2nnc(C)s2)cc1,-,-,15.9,.,4.3,12.1,-
C/C=N/NC(=O)CCNC(=O)c1ccccc1,-,-,-,-,-,.,.
CC(C)c1cc(C(C)C)c(S(=O)(=O)N2CCC(C(=O)NCc3cccs3)CC2)c(C(C)C)c1,-,-,-,.,-,.,.
O=C(C1CCCCC1C(=O)N1CCCCC1)N1CCCCC1 (stereo unspecified),-,-,-,-,-,.,.
COC(=O)CN1CCN(C(=O)c2csc3ccccc23)CC1,-,-,-,.,-,.,.
Cc1noc(C)c1COc1ccccc1C(=O)NCc1ccco1,-,-,-,-,-,.,.
COc1ccc(/C=C/C2=Nc3ccccc3NC(C)(C)C2)cc1OC,-,1.0,15.7,-,-,-,-
Cc1cc(/C=N/NC(=O)c2cccs2)c(C)n1-c1cnccn1,-,-,16,-,3.9,15,-
CC(=O)Nc1ccc(/C(N=Nc2ccccc2)=N/N=C(N)N)cc1,-,1.6,13,4.5,-,16,-
Cc1ccc(C)c(Cn2nc(-c3cc(C)ccc3C)ccc2=O)c1,-,-,-,-,-,.,.
Nc1cc(Cl)ccc1Oc1ccc2ccccc2c1,-,-,22,-,-,-,-
Cc1ccc2nc(NC(=O)CCn3cccc3)sc2c1,-,-,15,-,-,-,-
CCc1sc(C(=O)Nc2ncccc2C)cc1C,-,-,-,-,-,.,.
CCc1noc(C)c1C(=O)Nc1nc2c(C)cccc2s1,-,-,-,-,-,.,.
Cc1cc(C2=NNC(=NC3CCCCC3)SC2)c(C)n1-c1c(C)n(C)n(-c2ccccc2)c1=O,-,-,-,-,-,.,.
COc1ccc(N(C)C(=O)Cc2c(C(=O)O)[nH]c3ccccc23)cc1,-,-,-,-,-,.,.
Cc1ccc(SCC(=O)NC(=O)Nc2ccc3c(c2)OCCO3)cc1C,-,-,-,-,-,.,.
CCCCOc1ccc(-c2nc(-c3cccnc3)no2)cc1,-,-,-,-,-,.,.
SMILES,hcDAF-12 act,ssDAF-12 act,hgDAF12 agonist,DAX1 inh-1,DAX1 inh-2,hgDAF12 conf,LXR ag 2
O=C1CSC(=S)N1c1cccc(F)c1,-,-,-,-,-,.,.
CCC(=O)Nc1ccc2c(c1)C(=O)c1ccccc1C2=O,6.4,-,13,-,3.8,16,-
CN(C)S(=O)(=O)c1ccc(C(=O)Nc2ccc(Cl)cc2)cc1,-,-,-,-,-,.,.
S=C(c1ccc(-c2cccc(Cl)c2)o1)N1CCCCC1,6.3,1.1,27,-,4.2,21,-
N#Cc1c(NC(=O)c2ccccc2)sc2c1CCC2,5.7,-,16,-,-,23,-
COc1ccc2c(c1)CC/C(=C/c1cc(OC)c(OC)c(OC)c1)C2=O,-,-,-,-,-,.,.
CC(C)(C)c1ccc(OCCn2ccccc2=O)cc1,6.2,-,16,-,-,17,-
CC(=O)c1cccc(NC(=O)NC2CCCCC2)c1,.,.,.,-,.,.,.
CCOC(=O)c1ccc(NC(=O)/C=C/c2cccs2)cc1,-,-,19,-,-,-,-
CCCCCCNC(=O)C1CSCCS(=O)(=O)N1Cc1ccc(F)cc1 (stereo unspecified),-,-,-,.,-,.,.
Nc1ccccc1SCc1cn2cccnc2n1,-,-,14,-,-,-,-
c1ccc(Cc2cnc(N3CCN(Cc4ccc5c(c4)OCCO5)CC3)nc2)cc1,-,-,-,.,-,.,.
COc1cc(O)cc2cc3c(c(O)c12)C(=O)CC(C)(O)O3 (stereo unspecified),-,-,15,-,-,-,-
O=C(NC(=S)Nc1ccc(F)cc1)c1ccc2c(c1)OCCO2,-,-,17,-,3.7,11,-
O=C(CNc1ccc2ccccc2c1)N/N=C/c1ccc(C(=O)O)cc1,-,-,-,-,-,.,.
COc1ccc(S(=O)(=O)Nc2ncccn2)cc1,-,-,-,-,-,.,.
C/C(=N/OCc1ccc(Br)cc1)c1ccccn1,-,-,23.1,-,3.7,22.2,-
Cc1ccc(C(=O)Nc2ncc(C)s2)o1,-,-,19.6,-,-,14.8,-
O=C(N/N=C/c1c(-c2ccccc2)[nH]c2ccccc12)c1cccnc1,-,-,18.1,-,-,-,-
CC(C)(C)n1cnc2cc(NCc3cccs3)ccc21,-,-,-,-,-,.,.
CN(C)Cc1c(-c2ccc(Cl)cc2)nc2ccccn12,-,-,18,5.4,-,-,-
c1cnc2ccc(-c3ccc4ncccc4c3)cc2c1,-,-,14,-,3.8,17,-
CCOc1c2ccc(C(=O)NCCc3ccc(C)cc3)cc2nn1CC,-,-,-,-,-,.,.
COc1ccc(NC(=O)CSc2nnc(NC(=O)C3CCC3)s2)cc1,-,-,-,-,-,.,.
O=C(Nc1ccc2nc3ccccc3nc2c1)c1ccccc1,-,-,16,-,-,14,-
SMILES,hcDAF-12 act,ssDAF-12 act,hgDAF12 agonist,DAX1 inh-1,DAX1 inh-2,hgDAF12 conf,LXR ag 2
Fc1ccccc1CSc1nnc(-c2cccnc2)o1,-,-,14,4.6,-,11,-
Cc1ccc(OCC(=O)NCCc2c[nH]c3ccccc23)cc1,-,-,-,-,-,.,.
O=C1CCC(/C=C/c2ccccc2)=NN1,-,-,-,-,-,.,.
COC(=O)C1CCN(C(=O)c2oc3c(Cl)cc(C)cc3c2C)CC1,-,-,14,-,-,16,-
O=C(Nc1ccc(SC(F)F)cc1)c1ccccc1F,-,-,15.9,6.2,3.9,15.4,-
O=C(CNC(=O)c1ccccc1)OC1CCCCC1,-,-,16,-,-,18,-
Cc1cccc(-c2noc(C3CCCCC3)n2)c1,-,-,-,-,-,.,.
